Laboratory results: PubChem BioAssay (NCI)
Where “and” joins values, the source holds several entries; their conditions need not be identical. Equal values may be shown once. About 83,000 compounds went through this panel and 20% of them were active in at least one assay; those are over-represented in the sample as a whole.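 Compound tested at a single concentration for 48 hours in 96-well plates; a percent growth value below 10 was scored as active.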 Calls of active or inactive are those of the source.

test system: HL-60(TB) leukemia; assay: NCI-60 one-dose screen, 48 h (100 = growth as untreated, 0 = no growth, -100 = all killed); details: 10 µM unless noted

| Structure (SMILES) | growth |
| --- | --- |
| CC(C)(C)c1nc2c(s1)c1nc(N)ncc1c1ccc(NS(=O)(=O)c3c(F)cccc3F)c(F)c12 | 79.9% (inactive) |
| CCCCC(N)(C(=O)O)C1CCCC1 (centres undefined) | 132% (inactive) |
| O=C(c1ccccc1)C(Cl)C(Cl)c1ccccc1 (centres undefined) | 25.2% (inactive) |
| COc1ccc(C2NC(=O)C(C#N)c3c2sc2c(F)cccc32)cc1 (centres undefined) | 10.5% (inactive) |
| COc1cc(-c2ccc(N=Nc3ccc4c(S(=O)(=O)O)ccc(N)c4c3O)c(OC)c2)ccc1N=Nc1ccc2c(S(=O)(=O)O)ccc(N)c2c1O | 115% (inactive) |
| O=C(NCc1cn(Cc2cccc(Oc3ccccc3)c2)nn1)c1cccnc1Nc1ccccc1 | 32% (inactive) |
| N#C/C(=C\c1ccc[nH]1)c1cc2ccccc2[nH]1 | 64.8% (inactive) |
| O=C(/C=C/c1ccco1)Nc1ncc(Cc2cccc(C(F)(F)F)c2)s1 | -53.6% (active) |
| O=C(C(=Cc1ccccc1)C(=O)c1ccccc1)c1ccccc1 | 13% (inactive) and 110% (inactive) |
| Cc1nc(/N=C(\N)NC(=O)Nc2cccc([N+](=O)[O-])c2)sc1C | 39.5% (inactive) |
| CCOC(=O)c1ccc2c(c1)nc(-c1ccc(Cl)cc1)n2-c1cc(C(C)(C)C)[nH]n1 | -14.7% (active) |
| CCCCCCCCCCCCCCCCC(Br)C(=O)O (centres undefined) | 111% (inactive) |
| O=C1c2ccc3c4ccc5c6c(ccc(c7ccc(c2c37)C(=O)N1CCC[P+](c1ccccc1)(c1ccccc1)c1ccccc1)c64)C(=O)N(CCC[P+](c1ccccc1)(c1ccccc1)c1ccccc1)C5=O | 54.6% (inactive) |
| N#CC1=C(N)Oc2c(sc3c(Br)cccc23)C1c1ccc(Cl)cc1 (centres undefined) | -7.34% (active) |
| C#COc1cccc(Nc2ncnc3ncc(NC(=O)CCl)cc23)c1 | -1.51% [6.25 µM] (active) |
| CC(=O)OCC1OC(OCC2OC(OC(C)=O)C(OC(C)=O)C(OC(C)=O)C2OC(C)=O)C(OC(C)=O)C(OC(C)=O)C1OC(C)=O (centres undefined) | 115% (inactive) |
| COC(=O)/C(=C\c1c(-c2ccccc2)[nH]c2ccccc12)S(C)(=O)=O | 1.54% (active) |
| CNC(=O)CN1CCC(Oc2cc3c(Nc4cccc(Cl)c4F)ncnc3cc2OC)CC1 | 86.9% (inactive) |
| CCOc1ccc2nc(-c3cccc(OCC(=O)NC(C)C)c3)nc(Nc3ccc(-c4cn[nH]c4)cc3)c2c1 | 2.3% (active) |
| CCOC(=O)Nc1ccc(-c2nc(-c3cccc(OC)c3)c(-c3ccnc(Br)c3)[nH]2)cc1 | -18.7% (active) |

| Structure (SMILES) | growth |
| --- | --- |
| COc1cc(NC(=O)Nc2cnc(Nc3ccc(N4CCOCC4)cc3)nc2Oc2cccc(OC)c2)cc(OC)c1 | 22.8% (inactive) |
| COC(=O)Nc1nc2ccc(Sc3ccccc3)cc2[nH]1 | -5.94% (active) |
| CCCCCCCC[Si](OCC)(OCC)OCC | 94.3% (inactive) |
| Cc1ccc(C)c2c1sc1nc3nc4sc5ccccc5n4c(=N)c3c(=O)n12 | 89% (inactive) |
| CCOc1nc(-c2ccccc2)cc2c(O)c(C(=O)O)[nH]c(=O)c12 | 120% (inactive) |
| CC1=C(C)C[C@]2(C(=O)O[C@H]3CCCC[C@@H]32)[S@](=O)C1 | 98.1% (inactive) |
| COC(=O)c1c2c(c(C)[n+]([O-])c1C)C(=O)C=C(NCc1ccc(F)cc1)C2=O | -29.4% (active) |
| O=S(=O)(NCCCNc1nccc(-c2c(-c3ccc(F)c(O)c3)nc3sccn23)n1)c1ccccc1 | 69.8% (inactive) |
| O=C1c2cc3c(cc2-c2c1c1cc(Cl)c(Cl)cc1c(=O)n2C[C@H](O)CO)OCO3 | -22.6% (active) |
| O=C(O)C1CSCN1 (centres undefined) | 80.4% (inactive) and 83.9% (inactive) |
| COc1ccc(N2CCC(=O)NC2=S)cc1 | 101% (inactive) |
| O=C(CCCCC(=O)N/N=C\c1ccccc1O)N/N=C\c1ccccc1O | 4.44% (active) |
| N#Cc1nn(-c2cc(=O)[nH]c3ccc(Cl)cc23)c(N)c1C#N | 0.972% (active) |
| Nc1c(C(=O)O)[nH]c(=O)[nH]c1=O | 81.3% (inactive) |
| COc1ccc(C(=O)c2c(N)nc3n2CCCC3)cc1OC | 94.1% (inactive) |
| Fc1cccc(CNc2c3ccccc3nc3ccccc23)c1F | 76% (inactive) |
| CN(CCNCc1ccccn1)CCNCc1ccccn1 | 6% (active) |
| CC(C)N(Cc1ccc(CN(C(=O)CCl)C(C)C)cc1)C(=O)CCl | -46% (active) |
| COc1ccc(-c2cc(-c3ccc(Cl)cc3)c(C#N)c(=O)n2CCCCC(=O)Nc2ccccc2N)cc1 | 3.34% (active) |
